Results: publication PMC5540273 (PLoS ONE, 2017)

Columns and labels:
Details in all cases: concentration: 1 μM, replicates: in singlicate; n = 1
MTOR = system: MTOR
MUSK = system: MUSK
MYLK2 = system: MYLK2
MYLK4 = system: MYLK4
MYLK = system: MYLK
MYO3A = system: MYO3A
MYO3B = system: MYO3B
NDR1 = system: T1, NDR1
T1 construct: gene STK38

NDR2 = system: NDR2
NEK10 = system: NEK10
NEK11 = system: NEK11
NEK1 = system: NEK1
NEK2 = system: NEK2
NEK3 = system: NEK3
NEK4 = system: NEK4
NEK5 = system: NEK5
NEK6 = system: NEK6
NEK7 = system: NEK7
NEK9 = system: NEK9
NIK = system: T2, NIK
T2 construct: gene MAP3K14
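Also: KINOMEscan kinase panel screen.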

SMILES	%Inh (MTOR) [%]	%Inh (MUSK) [%]	%Inh (MYLK2) [%]	%Inh (MYLK4) [%]	%Inh (MYLK) [%]	%Inh (MYO3A) [%]	%Inh (MYO3B) [%]	%Inh (NDR1) [%]	%Inh (NDR2) [%]	%Inh (NEK10) [%]	%Inh (NEK11) [%]	%Inh (NEK1) [%]	%Inh (NEK2) [%]	%Inh (NEK3) [%]	%Inh (NEK4) [%]	%Inh (NEK5) [%]	%Inh (NEK6) [%]	%Inh (NEK7) [%]	%Inh (NEK9) [%]	%Inh (NIK) [%]
COC(=O)Nc1nc2ccc(Oc3ccc(NC(=O)Nc4cc(C(F)(F)F)ccc4F)cc3)cc2[nH]1.Cl [GW654607]	34	99.6	33	0	10	0	0	29	0	21	0	0	0	0	0	13	0	19	57	60
Cc1ccc(O)cc1Nc1ccnc2ccc(C(C)(C)C)cc12 [GW856805]	0	27	5	13	25	13	6	18	23	27	23	21	9	39	1	17	20	25	10	31
CC(C)(C)c1ccc(C(=O)Nc2cn3cc(-n4ccnc4)ccc3n2)cc1	10	1	18	2	0	0	0	8	7	0	0	0	0	35	0	13	2	0	3	0
O=C(O)C(F)(F)F.O=c1[nH]ccc2nc(N[C@@H]3CCNC3)nc(Nc3ccc4c(c3)S(=O)(=O)CC4)c12 [GSK2181306]	1	0	78	60	98.1	74	4	89	89	95.3	0	6	46	8	16	0	3	5	19	77
CN(C)CCNS(=O)(=O)c1ccc(-c2ccnc3[nH]ccc23)cc1 [GSK977620]	17	23	35	99.5	28	0	0	29	15	17	0	99.8	0	0	4	1	1	0	0	0
COc1cccc(NC(=O)NCCNc2ccnc(Nc3ccc(F)cc3)n2)c1 [GSK1379879]	32	5	0	0	16	22	0	18	0	0	0	0	0	9	0	11	0	0	0	27
Cc1ccc(C)c(NC(=O)Nc2ccc(C)c(-c3ccc(C(=O)Nc4ccncc4)cc3)c2)c1 [GSK1398473]	17	0	0	0	0	0	0	29	0	18	0	0	1	5	0	8	1	0	7	4
COc1cc(Nc2ccnc3cc(-c4ccncc4)ccc23)cc(OC)c1OC.Cl [GW494610]	20	10	13	0	84	19	6	17	0	0	8	0	0	0	0	5	1	0	4	0
Nc1cccc(-c2ccc3c(N)n[nH]c3c2)c1 [GSK2193613]	13	20	92.3	96.9	40	45	0	27	13	10	17	11	11	0	0	6	0	0	8	6
